# Results: PubChem BioAssay (NCI)
# Compounds without any hit were thinned out: in the full panel of roughly 79,000, 15% have a hit. Unmarked numbers belong to inactive results. Activity calls are given as the source filed them. Cut-off read from the data, not from the text of the source: active = growth inhibition above about 70%; inactive = the rest.
# Assays:
# [1] = NCI Yeast Anticancer Drug Screen. Data for the rad52 strain (AID 147);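 note: 0% = growth of vehicle-treated control cultures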; details: S. cerevisiae rad52 mutant growth inhibition, hits give high values
# Outline: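 Genetically altered yeast (DNA damage repair defect) treated with compound; inhibition calculated relative to vehicle.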
# [2] = NCI Yeast Anticancer Drug Screen. Data for the wt1 strain (AID 149);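 note: 0% = growth of vehicle-treated wt1 cultures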; details: S. cerevisiae wt1 strain (SPY 50644) growth inhibition, hits give high values
# Outline: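 Measured: growth of wt1 yeast under compound versus vehicle treatment, reported as inhibition.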
# [3] = NCI Yeast Anticancer Drug Screen. Data for the rad50EPP+ strain (AID 151);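 note: 0% = growth of vehicle-treated control cultures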; details: S. cerevisiae rad50 mutant strain, hits give high values
# Outline: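 Strain rad50EPP+; compound exposure; % growth inhibition vs vehicle.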
# [4] = NCI Yeast Anticancer Drug Screen. Data for the mgt1 strain (AID 153); details: S. cerevisiae mgt1 mutant growth inhibition, hits give high values
# Outline: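 Read-out: yeast growth inhibition vs vehicle control. Strain mgt1, drawn from a panel altered in DNA damage repair or cell cycle control.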
# [5] = NCI Yeast Anticancer Drug Screen. Data for the rad50 strain (AID 155);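 note: 0% = growth of vehicle-only cultures of the same strain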; details: S. cerevisiae rad50 strain growth inhibition, hits give high values
# Outline: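 Growth of the mutant yeast was measured after compound exposure and referenced to vehicle-treated cultures.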
# [6] = NCI Yeast Anticancer Drug Screen. Data for the mec2-1 strain (AID 157); details: S. cerevisiae mec2-1 strain, hits give high values
# Outline: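 Cells of the genetically defined mec2-1 yeast strain are incubated with test compound. Inhibition of growth is calculated against vehicle-treated controls.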
# [7] = NCI Yeast Anticancer Drug Screen. Data for the rad14 strain (AID 159);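 note: 0% = growth of vehicle-treated control cultures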; details: S. cerevisiae rad14 strain growth inhibition, hits give high values
# Outline: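 Here, inhibition of yeast growth was measured after compound exposure, using a strain with a genetic defect in DNA damage repair and vehicle-treated cultures as the reference.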
# [8] = NCI Yeast Anticancer Drug Screen. Data for the sgs1 mgt1 strain (AID 161);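 note: 0% = growth of cultures given vehicle only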; details: S. cerevisiae sgs1 mgt1 strain, hits give high values
# Outline: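 Read-out: growth inhibition vs vehicle controls. Cells: mutant yeast strain deficient in DNA damage repair.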
# [9] = NCI Yeast Anticancer Drug Screen. Data for the CLN2oe strain (AID 163);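 note: 0% = growth of vehicle-only control cultures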; details: S. cerevisiae CLN2oe strain, hits give high values
# Outline: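 Strain altered in cell-cycle control, incubated with compound; growth compared to solvent-treated controls.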
# [10] = NCI Yeast Anticancer Drug Screen. Data for the cln2 rad14 strain (AID 165);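 note: 0% = growth equal to vehicle treated cultures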; details: S. cerevisiae cln2 rad14 strain, hits give high values
# Outline: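 The screen exposed genetically defined yeast (cln2 rad14) to test compounds and scored growth inhibition relative to vehicle-treated controls.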
# [11] = NCI Yeast Anticancer Drug Screen. Data for the wt2 strain (AID 169);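 note: 0% = growth of vehicle-treated yeast cultures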; details: S. cerevisiae wt2 strain growth inhibition, hits give high values
# Outline: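 Steps: yeast strain treated with compound; growth recorded; inhibition calculated relative to cultures given vehicle alone.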
# [12] = NCI Yeast Anticancer Drug Screen. Data for the mlh1 strain (AID 171);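 note: 0% = growth of vehicle-treated control cultures of the same strain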; details: S. cerevisiae mlh1 strain growth inhibition, hits give high values
# Outline: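 Yeast screen: mutant strain plus compound, growth scored against vehicle control wells.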
# [13] = NCI Yeast Anticancer Drug Screen. Data for the mlh1 rad18 strain (AID 175); details: S. cerevisiae mlh1 rad18 strain growth inhibition, hits give high values
# Outline: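 Compound-treated yeast growth, normalised to vehicle controls. Strain bears defined DNA repair mutations.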
# [14] = NCI Yeast Anticancer Drug Screen. Data for the rad18 strain (AID 177); details: S. cerevisiae rad18 mutant growth inhibition, hits give high values
# Outline: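 Inhibition values reflect reduced yeast growth compared with vehicle-treated controls, using a strain engineered with a DNA damage repair defect.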
# [15] = at 5.0 µM (retest, dose inferred, filed as 0.5)
# [16] = at 50.0 µM (retest, dose inferred, filed as 5.0)
structure (smiles),measurement,setting,value
O=[N+]([O-])c1ccc2[nH]c3c(-c4ccccc4)nccc3c2c1,growth inhibition,[1]; at 1.2 µM,-1%
same,growth inhibition,[1]; at 3.7 µM,8%
same,growth inhibition,[1]; at 11.0 µM,96% (active)
same,growth inhibition,[1]; at 33.0 µM,97% (active)
same,growth inhibition,[1]; at 100.0 µM,97% (active)
same,growth inhibition,[2]; at 1.2 µM,-4%
same,growth inhibition,[2]; at 3.7 µM,-8%
same,growth inhibition,[2]; at 11.0 µM,87% (active)
same,growth inhibition,[2]; at 33.0 µM,94% (active)
same,growth inhibition,[2]; at 100.0 µM,92% (active)
same,growth inhibition,[3]; at 1.2 µM,20%
same,growth inhibition,[3]; at 3.7 µM,43%
same,growth inhibition,[3]; at 11.0 µM,68%
same,growth inhibition,[3]; at 33.0 µM,79% (active)
same,growth inhibition,[3]; at 100.0 µM,79% (active)
same,growth inhibition,[4]; at 1.2 µM,-2%
same,growth inhibition,[4]; at 3.7 µM,-4%
same,growth inhibition,[4]; at 11.0 µM,94% (active)
same,growth inhibition,[4]; at 33.0 µM,97% (active)
same,growth inhibition,[4]; at 100.0 µM,97% (active)
same,growth inhibition,[5]; at 1.2 µM,-3%
same,growth inhibition,[5]; at 3.7 µM,2%
same,growth inhibition,[5]; [15],10%
same,growth inhibition,[5]; at 11.0 µM,92% (active)
same,growth inhibition,[5]; at 33.0 µM,96% (active)
same,growth inhibition,[5]; [16],96% (active)
same,growth inhibition,[5]; at 50.0 µM,98.8% (active)
same,growth inhibition,[5]; at 100.0 µM,96% (active)
same,growth inhibition,[6]; at 1.2 µM,-4%
same,growth inhibition,[6]; at 3.7 µM,-6%
same,growth inhibition,[6]; [15],-5%
same,growth inhibition,[6]; at 11.0 µM,96% (active)
same,growth inhibition,[6]; at 33.0 µM,98% (active)
same,growth inhibition,[6]; [16],97% (active)
same,growth inhibition,[6]; at 50.0 µM,91.2% (active)
same,growth inhibition,[6]; at 100.0 µM,98% (active)
same,growth inhibition,[7]; at 1.2 µM,-1%
same,growth inhibition,[7]; at 3.7 µM,-1%
same,growth inhibition,[7]; at 11.0 µM,85% (active)
same,growth inhibition,[7]; at 33.0 µM,96% (active)
same,growth inhibition,[7]; at 100.0 µM,95% (active)
same,growth inhibition,[8]; [15],10%
same,growth inhibition,[8]; [16],98% (active)
same,growth inhibition,[8]; at 50.0 µM,93% (active)
same,growth inhibition,[9]; at 1.2 µM,-8%
same,growth inhibition,[9]; at 3.7 µM,38%
same,growth inhibition,[9]; at 11.0 µM,96% (active)
same,growth inhibition,[9]; at 33.0 µM,96% (active)
same,growth inhibition,[9]; at 100.0 µM,96% (active)
same,growth inhibition,[10]; [15],-10%
same,growth inhibition,[10]; [16],96% (active)
same,growth inhibition,[10]; at 50.0 µM,98.3% (active)
same,growth inhibition,[11]; at 1.2 µM,0%
same,growth inhibition,[11]; at 3.7 µM,43%
same,growth inhibition,[11]; at 11.0 µM,96% (active)
same,growth inhibition,[11]; at 33.0 µM,98% (active)
same,growth inhibition,[11]; at 100.0 µM,98% (active)
same,growth inhibition,[12]; at 1.2 µM,-2%
same,growth inhibition,[12]; at 3.7 µM,15%
same,growth inhibition,[12]; at 11.0 µM,96% (active)
same,growth inhibition,[12]; at 33.0 µM,97% (active)
same,growth inhibition,[12]; at 100.0 µM,97% (active)
same,growth inhibition,[13]; [15],3%
same,growth inhibition,[13]; [16],96% (active)
same,growth inhibition,[13]; at 50.0 µM,97.8% (active)
same,growth inhibition,[14]; at 1.2 µM,-1%
same,growth inhibition,[14]; at 3.7 µM,-4%
same,growth inhibition,[14]; at 11.0 µM,95% (active)
same,growth inhibition,[14]; at 33.0 µM,96% (active)
same,growth inhibition,[14]; at 100.0 µM,97% (active)
